Compound activity as filed in PubChem BioAssay.
HSD17B inhib = inhibitors of human HSD17B10 dehydrogenase; Q99714; recombinant HSD17B10, NADH fluorescence kinetic; Potency, µM (series often up to 57.1 µM), hits mostly inhibitors; 75,000 tested, 7.6% active; AID 893;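 further: the protocol describes HADH2 (HSD17B10) and not the HSD17B4 of the title; nearly all actives have a fitted effect of over 70% in size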
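Activity followed as NADH fluorescence increase (ex 360, em 450 nm) every 30 seconds for 4 min, using final 90 uM beta-hydroxybutyryl CoA and 1 mM NAD+. Recombinant His-tagged enzyme, 20 nM, pH 9.0 Tris buffer, 15 min compound preincubation.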
CRE Fsk mod = modulators of forskolin-stimulated CRE signaling in CHO cells; CHO CRE-bla reporter (cAMP response element driving beta-lactamase), forskolin EC10, beta-lactamase ratio; Potency, µM (titrated, usually from 38.2 µM), most hits filed as activators; 71,000 tested, 2.5% active; AID 662; active means well fitted activation curve with a large enough effect in the signal ratio, with a control signal flat, not every such curve was filed as active; inconclusive means small, poorly fitted or top-dose-only effect, or effect the other way, or a change in a side signal; the % refers to the signal ratio
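Forskolin analogue NKH 477 at EC10 stimulated CRE-driven beta-lactamase in CHO cells alongside compound dilution series. Beta-lactamase was measured with CCF4, excitation 405 nm, emission ratio 460/530 nm.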
HADH2 inhib = HADH2 (human) dehydrogenase inhibition; Q99714; recombinant HADH2, NADH fluorescence, beta-hydroxybutyryl-CoA; Potency, µM (series often up to 57.1 µM), actives largely listed as inhibitors; 73,000 tested, 3.4% active; further: nearly all actives have a fitted effect of over 60% in size
Target sequence (Q99714 whole entry, looked up, one chain of several): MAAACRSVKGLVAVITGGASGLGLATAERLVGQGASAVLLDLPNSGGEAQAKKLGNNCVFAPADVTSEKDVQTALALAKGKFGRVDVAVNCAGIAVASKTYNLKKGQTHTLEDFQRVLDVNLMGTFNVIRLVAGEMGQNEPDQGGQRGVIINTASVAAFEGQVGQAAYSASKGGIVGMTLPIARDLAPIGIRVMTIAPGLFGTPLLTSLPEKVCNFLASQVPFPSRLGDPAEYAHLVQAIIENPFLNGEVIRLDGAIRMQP
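Read-out: 360 nm excitation, 450 nm emission, kinetic over 4 min. Conditions: His-tagged human HADH2 20 nM, pH 9.0 Tris with Tween-20, 1 mM NAD+, 90 uM beta-hydroxybutyryl-CoA.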
4-MU autofl = 4-MU region autofluorescence; 59,000 tested, 11% active; max dye-equivalent concentration, M; compound autofluorescence, 340/450 nm, 4-MU equivalents; hits give high values; AID 589; in the data active means max dye-equivalent concentration above about 10 nM; inconclusive means mostly about 1.1 nM to 9.6 nM
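Compounds in 100 mM Tris, pH 8.0, sat 15 min at room temperature before fluorescence was read at 340 nm excitation/450 nm emission; a per-plate six-point 4-MU standard curve converted signals to dye-equivalent concentration at each compound concentration.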
AID923 = qHTS Assay for Allosteric/Competitive Inhibitors of Caspase-1: Spectroscopic Profiling in AFC Spectral Region | compound fluorescence, AFC spectral region (405/520 nm) | Potency, µM (doses to about 57.5 µM), actives largely listed as activators | 75,000 tested, 1.1% active | AID 923, 2007
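Compound autofluorescence profiled at 405 nm ex/520 nm em during kinetic caspase 1 run (50 nM enzyme, 5 uM Ac-WEHD-AFC, HEPES pH 7.5, 10 mM DTT). Titration up to 57 uM; baseline from regression intercept, normalized to AFC standard curve.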
A350 fluor = compound fluoresces in the Alexa 350 spectral region; Compound autofluorescence, 340/450 nm, Alexa 350 dye-equivalents; hits give high values; max dye-equivalent concentration, M; 59,000 tested, 11% active; AID 590; in the data active means max dye-equivalent concentration above about 10 nM; inconclusive means mostly about 1.1 nM to 9.6 nM
Numbers stand for hits; n = inactive; u = inconclusive; x = no result given; [ ] = dose if it differs, or a comment. The list is not random: actives were taken first. Their share in the collection is about 14%. Unless noted, the call rests on the fitted dose curve; in most records, active means well fitted curve in the direction sought with a large enough effect; inconclusive means small, poorly fitted or top-dose-only effect, or another doubt; inactive means no such curve, though single readings can be large; an effect the other way counts as inactive or inconclusive.

SMILES | HSD17B inhib | CRE Fsk mod | HADH2 inhib | 4-MU autofl | AID923 | A350 fluor
COc1c2ccoc2nc2c(OC)c(OC[C@H](O)C(C)(C)O)ccc12 | 12.6µM | n | 39.8µM | 1.61e-08M | n | 1.64e-08M
CCN(Cc1cc2ccccc2[nH]c1=O)C(=O)c1cccnc1 | n | u | n | n | n | n
Cc1sc2nnn(CC(=O)N3CCN(C(=O)c4ccco4)CC3)c(=O)c2c1C | u | n | u | 7e-08M | n | 1e-07M
CC(=O)Nc1ccc2c(c1)nc(CCN1CCN(C)CC1)n2C | n | n | n | n | n | n
c1ccc2c(c1)CCCN2c1nc2ccccc2n2cnnc12 | n | n | n | x | n | x
COc1cc(-c2nnc(SCC(=O)c3ccc(C)cc3)o2)cc(OC)c1OC | n | 2.5µM | n | n | n | n
CN(C)C1CCN(C(=O)c2ccc(-n3c(=O)c(=O)[nH]c4ccccc43)cc2)C1 (configuration not stated) | n | x | n | x | n | x
Cc1ccc(Cn2ncc3c(N4CCN(c5ccccc5C)CC4)ncnc32)cc1 | 32µM | u | n | n | n | n
O=C(Cc1c(O)c2ccccc2[nH]c1=O)NCc1cccc(F)c1 | 25.1µM | n | n | n | n | n
COc1cc(-c2nnc3sc(Cc4ccc(Cl)cc4)nn23)cc(OC)c1OC | n | 2.5µM | 10µM | n | n | n
Oc1ccc(O)cc1 | 1.26µM | u | 0.398µM | n | n | n
CCn1c(SCC(=O)NCCOC)nc2sc(C)c(C)c2c1=O | n | 10µM | n | n | n | n
CCOC(=O)N1CCN(CC(=O)Nc2c(C(=O)OC)[nH]c3ccc(Cl)cc23)CC1 | 25µM | n | u | 1e-08M | n | u
Cc1ccc(NC(=O)CSc2nnc(-c3cnccn3)n2Cc2ccco2)cc1 | n | n | n | 1.9e-08M | n | 1.8e-08M
O=C(c1ccco1)N1CCN(c2nc(C(F)(F)F)nc3c2nnn3Cc2ccccc2)CC1 | 31.6µM | u | n | n | n | n
CCOC(=O)c1cnc(-n2nc(C)cc2C)nc1NC | 25µM | n | u | n | n | n
CCCCc1nc2ccccc2c(=O)n1NC(=O)c1c(O)c2cccc3c2n(c1=O)CCC3 | n | n | n | n | n | u
COc1ccc(-c2nsc3c(N4CCN(C(=O)c5ccco5)CC4)ncnc23)cc1 | n | n | n | 4.22e-08M | n | 3.2e-08M
COc1ccc(-n2c(=O)c(C)nc3cnc(Oc4cccc(Cl)c4)nc32)cc1 | n | u | n | n | n | n
COc1cc2c(OC)cccc2cc1C(=O)O | 25.1µM | n | 25.1µM | 1.85e-07M | n | 2.1e-07M
Cc1ccc(S(=O)(=O)N2CCC(C(=O)O)(c3ccccc3)CC2)cc1 | n[11.4 µM] | n[7.6 µM] | n[11.4 µM] | n | n[11.5 µM] | n
Nc1nc2c(nc(Sc3ccc(Cl)cc3)n2C2OC(CO)C(O)C2O)c(=O)[nH]1 (configuration not stated) | n | x | x | x | n | x
CCSc1nc2c(cnn2-c2ccc(C)cc2)c(=O)[nH]1 | n | 10µM | n | x | n | x
COCCOC(=O)C1=C(N)OC2=C(C(=O)CC(C)(C)C2)C1c1cccnc1 (configuration not stated) | n | n | n | n | n | n
CCCCCCN(C(=O)CCCCCN1C(=O)NC(C2CCCCC2)C(C(=O)OCc2ccccc2)=C1C)C(C(=O)NCCCC)c1ccc(OCC(=O)OC)c(C(=O)OC)c1 (configuration not stated) | n | n | n | x | n | x
SMILES | HSD17B inhib | CRE Fsk mod | HADH2 inhib | 4-MU autofl | AID923 | A350 fluor
O=C(Cn1cnc2c(cnn2-c2ccccc2)c1=O)NCCc1ccccc1 | n | n | n | n | n | n
CC1(C)N=C(c2cccc(F)c2)C(=O)N1 | n | n | n | 2.5e-08M | n | 2.3e-08M
CCC[C@@H]1O[C@@H]2C[C@@H]3[C@H]4CCC5=CC(=O)C=C[C@@]5(C)[C@H]4[C@H](O)C[C@@]3(C)[C@@]2(C(=O)CO)O1 | n | n | n | n | n | n
O=C(Nc1cccc(F)c1)N1CCCC2(CCN(C(=O)c3ccco3)CC2)C1 | n | n | n | n | n | n
COc1ccc(CCCC(=O)O)c(C)c1 | n | n | n | n | n[11.5 µM] | n
CCCn1c(-c2ccc(F)cc2)nc2c(NCCCN3CCOCC3)nc(C)nc21 | 20µM | n | u | x | n | x
CCN(Cc1ccccc1)C(c1cc2cc(C)ccc2[nH]c1=O)c1nnnn1CCOC (configuration not stated) | n | n | n | u | n | u
CC1(C)CC(=O)C2=C(C1)NC(=O)CC2c1cccc(F)c1 (configuration not stated) | n | n | n | 1.88e-08M | n | 2.46e-08M
O=C(CC1CCCCC1)NCc1cn2ccsc2n1 | n | n | n | n | n | n
COc1ccccc1C(=O)Nc1ccc(N2CCN(S(C)(=O)=O)CC2)cc1 | u | n | n | 2.5e-08M | n | 2.3e-08M
CS(=O)(=O)N1CCC2(CC1)CN(c1ccccc1)C2 | n | n | n | n | n | n
O=Cc1ccc(OC2C=CC(C#Cc3ccccc3)OC2CO)cc1 (configuration not stated) | n[11.4 µM] | x | n[11.4 µM] | x | n[11.5 µM] | x
CC(C)C[C@@H](CC(=O)N[C@H](CC(=O)N[C@@H]1CCCC[C@H]1C(=O)N[C@H](CC(=O)N[C@@H](CCC(=O)O)CC(=O)O)Cc1ccccc1)C(C)C)NC(=O)[C@@H]1CNCC[C@H]1N | x | u | n | x | x | x
COCC(=O)N1CCC[C@@]2(CCN(C(=O)Nc3cccc(F)c3)C2)C1 | n | n | n | n | n | n
COc1ccccc1CNc1ncncc1-c1ccccc1Cl | n | n | n | n | n | n
CCC(=O)N(Cc1ccc2c(c1)OCO2)Cc1cc2cc(OC)ccc2[nH]c1=O | 32µM | n | n | 8.9e-08M | n | 1.3e-07M
CC(C)(C)N1C(=O)[C@H]2[C@H]3[C@H](O)[C@H](O)C/C(=N/OC[C@@H](O)COCc4ccco4)[C@@H]3CC[C@@H]2C1=O | n[11.4 µM] | x | n[11.4 µM] | x | n[11.5 µM] | x
Cc1ccc(C(c2nnnn2CC2CCCO2)N2CCN(C(=O)c3ccco3)CC2)cc1 (configuration not stated) | n | n | n | 1.12e-08M | n | 1.11e-08M
O=C(c1ccncc1)N(Cc1ccco1)Cc1cc2ccccc2[nH]c1=O | u | n | n | n | n | u
CC1=CC(=O)CC(C)(C)[C@]1(O)/C=C\C(C)=C\C(=O)O | n[11.4 µM] | n[7.6 µM] | n[11.4 µM] | n | n[11.5 µM] | n
